p53ts 39C tox: kills p53ts cells at the nonpermissive temperature; H1299-p53A138V viability at 39C, ATP luminescence, 24 h; Potency, µM (titrated, usually from 46.1 µM), without a hit: top-dose activity change, negative = cell killing, hits mostly cytotoxic; 1.5% of 130,000 active; note: % is set by controls: 0 for no effect and ±100 for the full control effect; nearly all actives have a fitted effect of over 55% in size
Luciferase inh: inhibitors of firefly luciferase; P08659; purified firefly luciferase, luminescence, 8 min; Potency, µM (series often up to 57.1 µM), for the others: at the highest dose activity change, negative = inhibition, hits mostly inhibitors; 2.2% of 72,000 active; note: % is set by controls: 0 for no effect and ±100 for the full control effect; nearly all actives have a fitted effect of over 40% in size
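Luminescence read-out after 8 min at room temperature; enzyme reaction used luciferin plus 10 uM ATP (linear range) in imidazole buffer pH 7.2 with KCl, MgCl2, Tween 20 and BSA. Each sample was run as a titration.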
IkB sig inh: inhibitors of IkB signaling in ABC-DLBCL cells; 0.04% of 110,000 active; ABC-DLBCL IkBa-CBG/CBR dual luciferase ratio, 4 h; response scale: scaled: untreated 0%, proteasome inhibitor 100%; Potency, µM (titrated, usually from 57.1 µM), for the others: top-dose IkBa stabilization activation; active = well fitted curve in the direction sought with a large enough effect in the signal ratio, not every such curve was filed as active; inconclusive = small, poorly fitted or top-dose-only effect, or a change in a side signal; the % refers to the signal ratio;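 note: the direction sought is a rising ratio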
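In this assay, an IκBα–CBG68 fusion accumulates when IKK-driven degradation is blocked; native CBR normalizes for cell number. OCI-Ly3 cells were treated 4 h with compound and doxycycline, then green and red light read after Chroma-Glo addition.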
p53ts 32C tox: cytotoxicity in p53ts cells at permissive temperature; H1299-p53A138V at 32C, ATP luminescence viability, 24 h; Potency, µM (series often up to 46.1 µM), for inactives: top-dose activity change, negative = cytotoxicity, hits mostly cytotoxic; 0.93% of 130,000 active;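 note: 0% = DMSO and -100% = full killing by reference compound; nearly all actives have a fitted effect of over 55% in size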
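Viability by ATPlite luminescence after 24 h compound treatment (up to 46 uM) at the permissive 32C. Cells are H1299 carrying p53 A138V. Scale runs from DMSO basal to 100 uM tamoxifen as full kill; AC50 from Hill fits.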
Caspase-1 inhib: caspase-1 (human) inhibition, allosteric or competitive; Caspase-1 enzyme, Ac-WEHD-AFC fluorogenic rate; P29466; AID 900; Potency, µM (highest dose often 57.5 µM), for the others: at the top dose activity change, negative = inhibition, most hits filed as inhibitors; 0.03% of 75,000 active;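 note: plate controls were vehicle for no effect and no substrate for full effect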
Caspase-7 inhib: blocks human caspase-7 allosterically or competitively. P55210. recombinant caspase-7, Ac-DEVD-AFC fluorescence rate. Potency, µM (highest dose often 57.5 µM), for inactives: at the top dose activity change, negative = inhibition, hits mostly inhibitors. 0.02% of 75,000 active. AID 889; active = well fitted inhibition curve with a large enough effect in the main read-out, with a control signal flat, not every such curve was filed as active; inconclusive = small, poorly fitted or top-dose-only effect, or a change in a side signal; note: % of control where 0% means no effect
An asterisk follows results filed as active; u = inconclusive; x = no result given; ! = a repeat was not active; [ ] = another dose, or the depositor's remark. Compounds with a hit are over-represented: about 2.5% of the library has one in this group of screens. Unless noted, calls come from the whole dose curve; as a rule, active = well fitted curve in the direction sought with a large enough effect; inconclusive = small, poorly fitted or top-dose-only effect, or another doubt; inactive = no such curve, though single readings can be large; an effect the other way counts as inactive or inconclusive. Potency is the fitted concentration of half-maximal effect.

SMILES	p53ts 39C tox	Luciferase inh	IkB sig inh	p53ts 32C tox	Caspase-1 inhib	Caspase-7 inhib
OCCN1CCN(CCCN2c3ccccc3Sc3ccc(C(F)(F)F)cc32)CC1	12.6µM*!	-1.3%[25.5 µM]	-0.6%[25.6 µM]	u	0.3%	-1.0%
COc1ccccc1NC(=O)c1oc2ccccc2c1NC(=O)c1ccccc1C(F)(F)F	15.8µM*	x	2.9%	u	x	x
CC1=C(O)C(=O)[C@H]2O[C@@H]2C1=O	u	-0.4%	u	15.8µM*	-8.1%	-10.0%
COc1ccc(-c2cc(=O)c3cc(OCC(=O)OC(C)C)ccc3o2)cc1	3.16µM*	x	u	3.16µM*	x	x
COc1ccc(-c2nc(CSCC(=O)N3CCC4(CC3)OCCO4)c(C)o2)cc1OC	-9.3%	-4.9%	1.2%	9.2%	2.7%	-0.7%
c1ccc(CCCN2CCN(CCOC(c3ccccc3)c3ccccc3)CC2)cc1	31.6µM*	1.5%	u	u	-2.5%	-0.8%
CCCCCCC(N)CC(=O)O (stereo not drawn)	10.2%	-0.2%	-1.7%	1.4%	-0.2%	-0.9%
[O-]/[N+](=C/c1cccnc1)c1ccc(Br)cc1	-10.2%	10µM*	u	-23.9%	1.1%	-0.3%
C=CCn1c(O)c(C(C)=NCc2cc(OC)cc(OC)c2)c(=O)[nH]c1=O	u	2.6%	4.0%	10µM*	-3.7%	0.1%
CCn1cnc2c(Nc3cccc(Cl)c3)nc(N[C@@H]3CCCC[C@H]3N)nc21	12.6µM*	0.3%	u	10µM*	-3.4%	-1.6%
C=C1CC[C@@]2(O)[C@H]3Cc4ccc(O)c5c4[C@@]2(CCN3CC2CC2)[C@H]1O5	x	0.9%[25.5 µM]	x	x	x	x
CCc1cc2c(nc1CC)CCN(CC/C(C)=N/OC)C2	1.7%[9.22 µM]	0.3%[11.4 µM]	x	6.7%[9.22 µM]	-2.0%[11.5 µM]	-2.1%[11.5 µM]
CCCCn1c(O)c(C=NCCN2CCCCC2)c(=O)[nH]c1=O	x	3.7%[25.5 µM]	x	x	x	x
CCCCCCCC/C=C\CCCCCCCC(N)=O	31.6µM*	0.3%	0.0%	-9.1%	-2.2%	0.2%
O=C1C(Cl)=C(Cl)C(=O)C(Cl)=C1Cl	u	x	u	5.01µM*	-1.3%	-4.7%
O=C(CSc1oc(-c2ccccc2)nc1S(=O)(=O)c1ccc(Cl)cc1)Nc1ccc(F)cc1	12.6µM*	x	u	u	x	x
CN(C)CP(=O)(O)CN(C)C=O	10.1%	3.8%	0.5%	5.5%	-3.0%	0.1%
Cc1ccc2oc(-c3ccccc3)cc(=O)c2c1	u	x	x	u	-0.7%	1.2%
c1ccccc1	0.6%	x	0.5%	u	-3.2%	-1.7%
Cn1c(=O)cc(SCC(=O)N2CCC3(CC2)OCCO3)c2ccccc21	4.2%	2.5%	3.2%	7.5%	-1.5%	1.1%
CC1SC2(CN3CCC2CC3)NC1=O (stereo not drawn)	3.0%	-1.3%	-1.2%	-1.4%	-1.3%	-3.4%
O=C(Nc1ccc2oc(-c3cccnc3)nc2c1)c1ccc(-c2cccc(Cl)c2)o1	7.9%	x	1.0%	2.2%	x	x
Cc1ccc2oc(-c3ccc(Cl)cc3)c(O)c(=O)c2c1	u	x	5.01µM*	-18.1%	x	x
Ic1ccccc1CN[C@@H]1C2CCN(CC2)[C@H]1C(c1ccccc1)c1ccccc1	20µM*	1.2%	-14.3%	u	2.7%	-2.3%
Nc1ncc(P(=S)(N2CCOCC2)N2CCOCC2)s1	x	1.3%[25.5 µM]	x	x	x	x
SMILES	p53ts 39C tox	Luciferase inh	IkB sig inh	p53ts 32C tox	Caspase-1 inhib	Caspase-7 inhib
Cc1ccccc1C(=O)Nc1ccc2nc(SCC(=O)N(C)c3ccccc3)sc2c1	u	x	u	-12.8%	x	x
CC(C)(C)c1ccc(C(=O)Nc2ccc3nc(SCC(=O)N4CCCC4)sc3c2)cc1	3.16µM*	x	u	12.6µM*	x	x
Cn1ncnc2c(=O)n(C)c(=O)nc1-2	5.01µM*	-0.3%	u	0.794µM*	12.6µM*	u
Clc1ccccc1-c1cncnc1NCCc1cnc[nH]1	-10.7%	0.7%[2.29 µM]	-1.2%[11.4 µM]	6.5%	-3.7%	-1.2%
CC1=CCCC2C1(C)CCC(C)C2(C)CC/C(C)=C/C[n+]1cn(C)c2c(N)ncnc21 (stereo not drawn)	-1.4%	x	x	-10.2%	-0.4%	-1.2%
Cc1ccc(Cl)cc1NC(=O)NCc1cccn1Cc1ccc(F)cc1	10µM*	x	-1.5%	u	x	x
O=C(O)C1=CCCN(CCOC(c2ccc(C(F)(F)F)cc2)c2ccc(C(F)(F)F)cc2)C1	-19.1%	-5.9%	1.0%	12.5%	-1.1%	1.6%
N#CCBr	2.1%	x	-0.7%	-2.0%[1.84 µM]	-0.4%	0.7%
C=C(C)CN1CC[C@@]23c4c5ccc(O)c4O[C@H]2c2[nH]c4ccccc4c2C[C@]3(O)[C@@H]1C5	31.6µM*	-1.3%	u	u	-0.6%	1.5%
C=CCn1c(O)c(C(C)=NCc2cccnc2)c(=O)[nH]c1=O	3.5%	0.5%	2.5%	4.7%	0.8%	0.5%
CCOc1ccc(NC(=O)CSc2oc(-c3ccccc3)nc2S(=O)(=O)c2ccc(Cl)cc2)cc1	2µM*	x	-3.4%	u	x	x
COc1cccc(-c2cc(C(=O)Nc3cnn(Cc4ccc(Cl)cc4Cl)c3)no2)c1	10µM*	x	3.9%	u	x	x
CCOC(=O)c1ccc(NC(=O)CSc2nc3c(cc2C#N)N2CCC3CC2)cc1	28.2%	x	u	-1.3%	x	x
Nc1ccc(CCN2CCN(c3cccc(C(F)(F)F)c3)CC2)cc1	-11.1%	-13.7%	2.6%	-11.5%	1.5%	2.3%
Fc1ccc(C(OCCN2CCN(CCCc3ccccc3)CC2)c2ccc(F)cc2)cc1	31.6µM*!	1.6%	u	u	-3.2%	-2.4%
Cc1nnc(NC(=O)c2cccn(Cc3cccc(Cl)c3)c2=O)s1	2.0%	x	-0.1%	-1.9%	x	x
COc1ccc(Cl)cc1NC1=NCC(C)S1 (stereo not drawn)	-3.1%	2.6%	u	7.2%	-2.2%	-2.0%
CN(C)c1ccc(N)cc1	31.6µM*	x	u	-2.3%[1.84 µM]	-3.7%	-1.4%
C/C=C(\C)C(=O)O[C@@H]1C(C)=C2[C@H]([C@@H]1OC(=O)CCCCCCC)[C@@](C)(OC(C)=O)C[C@@H](OC(=O)CCC)[C@@]1(O)[C@H]2OC(=O)[C@]1(C)O	12.6µM*	-0.2%	3.98µM*	25.1µM*	1.9%	1.0%
NC(N)=Nc1ccc2[nH]c3c(c2c1)C[C@]1(O)[C@@H]2Cc4ccc(O)c5c4[C@]1(CCN2CC1CC1)[C@H]3O5	25.1µM*	7.1%	-0.3%	12.6µM*	2.7%	-11.1%

Screens from PubChem BioAssay.
